Assay outcomes from PubChem.
This is one part of a sample in which hits are shown more often than they occur.
Tgondii IFNg = inhibitors of Toxoplasma gondii growth with IFN-gamma; Toxoplasma gondii growth in IFN-gamma-treated host cells; hits give low values; activity change, negative = inhibition, % (test concentration not listed); 69,000 compounds, 3.8% hits; in the data active = activity change below about -70%, passing the limit was not always enough;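 also: host cells are HeLa cells infected with Toxoplasma gondii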
Active calls of the source: *; i = inactive; ! = not confirmed by another sample.

SMILES	Tgondii IFNg
Cc1oc(-c2ccccc2Cl)nc1CN1C(=O)C(O)(c2ccccc2)c2ccccc21 (centres undefined)	-96*
Cc1ccnc(C(NC(=O)C(=O)N2CCc3ccccc32)C2CC2)c1 (centres undefined)	2
O=C1COC2(CCN(Cc3cccs3)CC2)CN1	0
O=C(Cn1ncc2c(N3CCCC3)ncnc21)NCc1ccc(F)cc1	-61
O=C1NC(Cc2ccc(F)cc2)(C2CCNCC2)C(=O)N1CCn1ccnc1 (centres undefined)	-59
CN1CCN(c2ncnc3c2c(C(=O)NCC(F)(F)F)c2ccccn23)CC1	6
COc1nc2c(c(-c3ccco3)c1C#N)Cc1cc(NC(C)=O)ccc1-2	8
Cc1ccc(NC(=O)c2c(O)c3cccnc3n(-c3ccccc3)c2=O)cc1C	60
COCCN1CCN(C(=O)c2cscn2)Cc2cccnc21	3
CCOc1ncccc1-c1cncnc1	-3
CNC1(c2ccc(OC)cc2)Oc2ccccc2C(C#Cc2ccccc2)=C1C (centres undefined)	-107*
CCC(c1nc2ccc(C)cc2[nH]1)n1cnc2sc3c(c2c1=O)CCNC3 (centres undefined)	-37
Cc1cccc(CNC(=O)C2(Cc3cccc(C4CCCN(C)C4)c3)CCOCC2)n1 (centres undefined)	2
Nc1ccc(-c2nnn(CC(=O)Nc3ccccc3)n2)cc1	59
O=C(CN1C(=O)c2ccccc2C1=O)NCCc1csc(-c2ccc(F)cc2)n1	59
CCNC(=O)[C@H]1CC[C@@](C)(C(=O)NCCc2cnc[nH]2)C1(C)C	45
Cc1nc(C)c(C(=O)N2CCC2c2ccc(F)cc2)s1 (centres undefined)	-32
Cc1ccc(CN2CCc3[nH]nc(C(=O)N(C)C)c3C2)o1	101
CN(C)CCNC(=O)CC1CC2(CCN(S(=O)(=O)C3CC3)CC2)c2ccccc21 (centres undefined)	0
CS(=O)(=O)N1C[C@H]2COC[C@@]2(C(=O)NCc2ccccn2)C1	-9
Cc1cc(C)c(NC(=O)c2nnn(Cc3nc(-c4ccccc4)oc3C)c2C)c(C)c1	-77*
COc1ccccc1-c1cc(NC(=O)c2nnn(-c3ccc(Cl)cc3)c2C)n(C)n1	-78*
O=C(COc1ncnc2cc(Cl)ccc12)c1ccc(OC(F)(F)F)cc1	-45
CC(C)CN1C(=O)N(C)C2(CCN(CC(C)Cc3ccc4c(c3)OCO4)CC2)C1=O (centres undefined)	-2
CO[C@@H]1CCN(C(=O)Cc2ccccn2)[C@H]1Cc1ccncc1	0
SMILES	Tgondii IFNg
COc1ccc(N(C)c2ccc3ccc(C(=O)N4CCCC4)cn23)cc1	-23
COc1cccc(CN2CCCC(C(NC(=O)C(C)(C)C)c3ccccn3)C2)c1 (centres undefined)	-4
CC1CCCN(S(=O)(=O)N2CCC3(CC2)NC(=O)N(Cc2ccccc2)C3=O)C1 (centres undefined)	1
C[C@H]1CN([C@@H](C)CO)S(=O)(=O)c2ccc(C#CCC3CCCC3)cc2O[C@@H]1CN(C)C(=O)c1cnccn1	-53
Cc1cn([C@H]2O[C@@H](CO)[C@H](O)[C@@H]2F)c(=O)[nH]c1=O	18
CCN(CC)C(=O)c1cc(=O)n(CC(=O)Nc2cccc(F)c2)c2ccccc12	4
C=CCN1CCCC12CCCN(S(=O)(=O)c1ccc(F)cc1)C2 (centres undefined)	-2
CS(=O)(=O)c1ccc(-c2cnc(N)c(C(=O)Nc3ccccc3)n2)cc1	-86*
O=C(CSc1nc2ccccc2o1)Nc1nnc(SCc2ccccc2)s1	48
Cc1ccc(OCC(=O)NCCc2csc(-c3cccc(F)c3)n2)cc1	-14
COc1ccc(-c2nc3c(s2)CN(S(=O)(=O)c2ccccc2Cl)CC3)cc1	-86*
Cc1ccc(NC(=O)CC(=O)NC(C(=O)N(C)C)c2ccccc2)cc1 (centres undefined)	4
CC(C)c1ccc(NS(=O)(=O)c2cc3c4c(c2)CCC(=O)N4CCC3)cc1	2
CCCCCN(C)C(=O)c1ncn2c1CN(CC1CC1)S(=O)(=O)c1ccccc1-2	-1
COCCC(=O)c1ccc2nnc3nc(C)n(Cc4ccccc4)c3c2c1	-16
COc1ccc(-c2ccnc(SC)n2)cc1	-82*
Cc1ccc(C(=O)CSc2nnc(-c3ccncc3)n2C)cc1	-3
CC1CCCN(Cc2cccc(C(=O)Nc3cc(C4CC4)nn3C)c2)C1 (centres undefined)	1
C#C[C@]1(O)CCC2C3CCC4=CC(=O)CC[C@@H]4C3CC[C@@]21C (some centres undefined)	-81*
O=C1NC(=O)C(c2cnc3ccccn23)=C1c1cn2c3c(cc(F)cc13)CN(C(=O)N1CCCCC1)CC2	-87*
O=C(Nc1ccc([N+](=O)[O-])cc1Cl)c1cc(Cl)ccc1O	-76*!
COc1cc(OC)cc(-c2noc(-c3c(O)c4ccccc4n(C)c3=O)n2)c1	96
O=C(c1cccc(F)c1)N1CCc2c([nH]c3ccccc23)C1c1cccnc1 (centres undefined)	-96*
Cc1cc(C)n(CCCN(C)C(=O)c2cnc(C)nc2C)n1	-22
CC(NC(=O)c1ccc(F)cc1)C(=O)O (centres undefined)	-1
SMILES	Tgondii IFNg
c1ccc(C2CN(c3ncnc4c3CCNC4)CCO2)cc1 (centres undefined)	47
O=C(Cc1ccc(N2CCNC2=O)cc1)N1CC(c2cccnc2)C1	-6
CC1(CCC#N)N=C(SCCC#N)N(c2ccccc2)C1=O (centres undefined)	-74*
Cc1cccc(OCC(=O)N2CCC[C@@H]2C(=O)NCCc2csc(-c3ccccc3)n2)c1	5
CCOc1ccccc1-c1nc(Cc2nc(-c3ccc(OC)cc3)oc2C)no1	-93*
COc1cccc(C(=O)NCCc2csc(-c3cccc(C)c3)n2)c1	366
CC(C)Cc1cc(C(=O)N2CCCC2Cn2cccn2)on1 (centres undefined)	31
COc1ccc(C(=O)NCCc2csc(-c3ccc(Cl)cc3)n2)cc1OC	15
CC(=O)Nc1cccc(-c2cnn3cccnc23)c1	-50
CCOC(=O)C1CN(S(=O)(=O)c2ccc(C)cc2)c2ccccc2O1 (centres undefined)	43
OC(CNCc1ccccc1)Cn1c2ccc(Cl)cc2c2cc(Cl)ccc21 (centres undefined)	-91*
COc1ccccc1-c1ccc2c(c1)[C@@H]1[C@@H](CCN1C(=O)C1CCC1)[C@H](CO)N2	-72*
CCCCSC(=S)NC1CCS(=O)(=O)C1 (centres undefined)	4
CS(=O)(=O)N1CCc2sc(C(=O)NCc3ccccc3)cc21	-4
Fc1ccccc1CN1CCC2(CC1)CC(c1cccnc1)CO2 (centres undefined)	-7
Cc1nn(-c2ccccn2)c2nc(C3CCCN3C(=O)CCCc3ccc(F)cc3)ccc12 (centres undefined)	-27
COc1cccc(-c2ccc3c(c2)O[C@H](CN(C)Cc2cccnc2)[C@H](C)CN([C@@H](C)CO)S3(=O)=O)c1	-39
COc1cc(OC)cc(C(=O)NCCc2csc(-c3cccc(F)c3)n2)c1	30
COc1cccc(CC(=O)N2CC[C@H]3CN(Cc4cccnc4)S(=O)(=O)[C@@H]3CC2)c1	-34
CC(C)CN1C(=O)N(C)C(=O)C12CCN(Cc1cn(-c3ccccc3)nc1-c1ccccc1)CC2	-27
Cc1cc(Nc2cc(C(F)(F)F)nc3c(Cl)cccc23)on1	-80*
O=C(Cc1noc2ccccc12)NCc1ccccc1-n1ccnc1	13
CC(=O)NCCOc1ccc(C(=O)N2C[C@@H]3C4CCC(CC4)[C@@H]3C2)cc1	4
O=C(NC1(c2ccc(Cl)cc2)CCC1)c1ccc2c(c1)OCCO2	115
Cc1nc(-c2cccs2)sc1NC(=O)Nc1ccc(Cl)cc1	65
